HT1080 IDH1KD tx: kills HT-1080 cells with IDH1 knockdown | actives 2% (n = 360,000) | AID 686971 | HT-1080 IDH1 knockdown viability, ATP luminescence, 48 h | Potency, µM (titrated, usually from 46.1 µM), inactives show at the highest dose activity, negative = toxicity, hits mostly cytotoxic;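 further: potency means the concentration at half of the fitted maximal effect; 0% = DMSO wells and -100% = cell-free medium wells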
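In this qHTS, HT-1080 cells depleted of IDH1 are exposed for 48 h at 37 °C to compound titrations. Toxicity is scored from CellTiter-Glo luminescence, with DMSO as full viability and medium alone as none.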
IL1B secr inh: inhibitors of inflammasome signaling (IL-1 beta secretion); actives 4.7% (n = 360,000); THP-1 LPS/ATP IL-1B secretion, AlphaLISA, 16 h; hits give low values; activity change, % at 57.5 µM; in the data active means activity change below about -50%; inconclusive means mostly about -30% to -49%
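THP-1 cells pretreated 1 hr with compounds (up to 57.5 uM final), then stimulated with LPS (250 ng/mL final) plus ATP (1.25 mM final); secreted IL-1B measured by AlphaLISA after 16 hr, decreased signal indicating inhibition.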
TDP1 cell CPT: DT40-hTDP1 cell growth loss with CPT; chicken DT40 Tdp1-/-;hTDP1 cells + 20 nM CPT, ATP luminescence, 48 h; Potency, µM (doses to about 46.2 µM), without a hit: at the top dose activity change, negative = growth inhibition, usual class: inhibitors; actives 12% (n = 420,000); further: potency means the concentration at half of the fitted maximal effect; nearly all actives have a fitted effect of over 55% in size
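Chicken DT40 Tdp1-/- cells complemented with human TDP1, 400 cells/well, exposed to compounds plus 20 nM camptothecin for at least 48 h at 37 C; viability read as ATP content by CellTiter-Glo luminescence.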
ELG1 repair inh: inhibitors of ELG1-dependent DNA repair in HEK293T cells. actives 2.3% (n = 330,000). Potency, µM (doses to about 46.1 µM), inactives show at the highest dose activity change, negative = inhibition, hits mostly inhibitors. HEK293T ELG1-luciferase reporter, luminescence, 16 h; DNA damage induced by 5-fluorouridine; further: potency means the concentration at half of the fitted maximal effect; nearly all actives have a fitted effect of over 55% in size
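Overnight (16 hr) co-exposure of 2,000 cells/well to 5-fluorouridine and compound at 37 °C preceded detection. Luciferase was quantified via ONE-Glo luminescence; loss of signal denotes inhibition.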
DT40 TDP1 no CPT: qHTS for Inhibitors of human tyrosyl-DNA phosphodiesterase 1 (TDP1): qHTS in cells in absence of CPT | DT40 Tdp1-/- hTDP1 cells, no CPT, ATP luminescence, 48 h | Potency, µM (highest dose often 46.2 µM), inactives show at the top dose activity change, negative = growth inhibition, usual class: inhibitors | AID 686978, 2013 | actives 15% (n = 420,000); further: potency means the concentration at half of the fitted maximal effect; nearly all actives have a fitted effect of over 55% in size
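No-CPT arm: Tdp1-/-;hTDP1 DT40 cells (400/well) plus compounds, incubated ≥48 hr at 37 °C. Readout CellTiter-Glo luminescence.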
HT1080NT lethal: kills 2HG-producing HT-1080-NT fibrosarcoma cells | HT-1080-NT fibrosarcoma viability, CellTiter-Glo ATP luminescence, 48 h | AID 686970 | Potency, µM (titrated, usually from 46.1 µM), for inactives: at the top dose activity, negative = less viability, hits mostly cytotoxic | actives 1.6% (n = 360,000);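 further: NT is the 2HG producing partner of a matched IDH1 knockdown line; potency means the concentration at half of the fitted maximal effect; 0% = DMSO-treated cells and -100% = media-only wells without cells; nearly all actives have a fitted effect of over 55% in size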
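Viability by CellTiter-Glo luminescence after 48 h compound exposure at 37C of HT-1080-NT cells (750/well, RPMI, 5% FBS). % activity scaled between DMSO wells and medium-only wells, then curve-fitted and categorized by curve class.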
An asterisk follows results filed as active; ? = inconclusive; · = no result given; [ ] = another dose, or the depositor's remark. Sampled rows, rich in hits. Any-hit rate of the full collection: about 19%. Unless noted, the call rests on the fitted dose curve; in most records, active means well fitted curve in the direction sought with a large enough effect; inconclusive means small, poorly fitted or top-dose-only effect, or another doubt; inactive means no such curve, though single readings can be large; an effect the other way counts as inactive or inconclusive. Unless noted, on the % scale 0 is the no-effect control and ±100 the full control effect.

SMILES	HT1080 IDH1KD tx	IL1B secr inh	TDP1 cell CPT	ELG1 repair inh	DT40 TDP1 no CPT	HT1080NT lethal
CC(=O)NNc1nc(-c2ccccc2)c2cc(Cl)ccc2n1	0%	-12	-20%	·	-23%	-5%
Fc1cccc(/C=N/Nc2ncnc3nc[nH]c23)c1	-19%	-97*	-3%	?	-18%	-2%
O=C(Nc1c(C(=O)c2ccc(Cl)cc2)oc2ccccc12)c1cc(=O)c2ccccc2o1	·	·	0%	·	?	·
COc1ccc(C(=O)CSc2nnc(NC(=O)C3CC(=O)N(c4ccccc4C)C3)s2)cc1 (stereo not drawn)	?	22	?	-11%	?	3%
CCOC(=O)c1sc2nc(CC(=O)OC)nc(NCc3ccco3)c2c1C	0%	-2	?	?	?	11%
CC(=O)Nc1ccc(S(=O)(=O)N2CCSc3ccccc32)cc1	13µM*	25	4.1µM*	?	3.7µM*	21µM*
COc1cc2cc(CCO)oc(=O)c2cc1OC	4%	-3	-1%	?	-2%	0%
Cc1cc(=O)[nH]c(N/N=C/c2ccc(C)o2)n1	23%	20	-19%	18%	-16%	9%
CC(C)(C)c1ccc(-n2ncc3c2CCCC3NC(=O)C2(C(N)=O)CC2)cc1 (stereo not drawn)	?	?	5.8µM*	?	1.8µM*	?
CCOc1cc(/C=N/NC(=O)c2ccc(O)cc2)ccc1Oc1nc(Cl)ncc1F	-1%	0	21µM*	?	?	-2%
COc1ccc(Br)cc1CNC(=O)Cn1ncn2nc(-c3cccs3)cc2c1=O	·	·	12µM*	·	13µM*	·
OC(c1ccc(Cl)cc1)c1ncc(-c2cccc(C(F)(F)F)c2)[nH]1 (stereo not drawn)	?	?	?	·	21µM*	?
Cc1cccc(N2CCN(C(=O)CN3CCOc4ccccc43)CC2C)c1 (stereo not drawn)	-1%	-24	23µM*	?	?	3%
Cc1ccc(CN2CCN(C3CCN(C(=O)c4ccccc4)CC3)C(=O)C2=O)cc1	·	·	-17%	·	-8%	·
CCOc1ccc(-c2n[nH]c(C)c2-c2ccccc2OC)c(O)c1	?	-55*	13µM*	?	?	?
Nc1nc(N)nc(-c2cccc(Cl)c2)n1	8%	1	?	?	-4%	5%
CCSc1nnc(NC(=O)CSc2nccn2-c2cccc(C)c2)s1	3%	3	1%	-1%	-5%	3%
CC(C)n1cc(CN2CCC(C(=O)Nc3cccc(-c4cccc(Cl)c4)c3)CC2)cn1	?	-25	?	1%	?	18µM*
Cc1ccccc1Nc1nc(N)c2ccccc2n1	16µM*	-96*	?	?	?	?
CCOC(=O)C1=CCC(c2ccccc2)N(S(=O)(=O)c2ccccc2C)C1 (stereo not drawn)	-26%	10	?	·	23µM*	-21%
Cc1cc(=O)[nH]c(N/N=C/c2c(C)nn(-c3ccccc3)c2Cl)n1	-5%	-14	23µM*	-23%	23µM*	-1%
CCCC[C@@H]1CNCCN1CC1(c2ccccc2)CC1	-2%	?	12µM*	11%	12µM*	-13%
CCOc1ccc(-n2c(SCc3ccc(C(=O)OC)o3)nc3c(c2=O)SCC3)cc1	8%	6	?	0%	?	24%
CC(=O)Nc1cccc(NC(=O)CSc2ccc(-c3sc(-c4ccccc4)nc3C)nn2)c1	·	·	9.2µM*	·	5.8µM*	·
Cc1cc(N2C(=O)c3ccc(C(=O)Nc4ccc(CC(=O)O)cc4)cc3C2=O)no1	0%	-22	0%	22%	20%	-4%
SMILES	HT1080 IDH1KD tx	IL1B secr inh	TDP1 cell CPT	ELG1 repair inh	DT40 TDP1 no CPT	HT1080NT lethal
O=C(NCCCN1CCOCC1)c1ccc2c(=O)n(Cc3ccccc3)c(=S)[nH]c2c1	16µM*	-73*	-23%	-5%	?	18µM*
O=C1NC(=S)SC1=Cc1ccc(Cl)cc1	?	-26	?	·	21µM*	-24%
O=C(O)CCCc1nc(-c2ccccc2)no1	-2%	-15	3%	3%	-18%	-2%
CCCCCCCCCC[n+]1cccc(C(=O)N(CC)CC)c1	0%	-23	8.2µM*	-19%	2.9µM*	-15%
FC(F)(F)c1cccc(CN2CCC(c3cc(-c4cccs4)n[nH]3)CC2)c1	5.2µM*	-217*	8.2µM*	?	21µM*	7.3µM*
N#CCSc1nnc(Cc2cccc3ccccc23)n1C1CCCCC1	-13%	-65*	-25%	-12%	-20%	-10%
Cc1noc(C)c1-c1ccc(C(=O)NCCc2ccccc2)c2occc12	6%	4	?	·	?	-17%
COc1cc(Br)c(C2CC(=O)Nc3cc(OC)c(OC)c(OC)c32)cc1OC (stereo not drawn)	·	·	4%	·	?	·
CCCCSc1nc2c([nH]1)c(=O)n(C)c(=S)n2C	15%	11	-22%	·	?	15%

Assay outcomes: PubChem BioAssay, National Center for Advancing Translational Sciences (NCATS)
